According to PubChem BioAssay (EPA / NIEHS):
The source made the active and inactive calls. How the source made its calls: active means hit-call score of the fitted dose curve at least 0.9, where 1 is the maximum; inactive means score below 0.9.

Experiments:
Conditions in all cases: mRNA level, 48 h; actives raise or lower the signal
[1] = read-out: growth arrest and DNA damage 45 (GADD45G), GADD45G (gene 10912); test: LTEA_HepaRG_GADD45G: Life Technologies and Expression Analysis (LTEA) Assay for growth arrest and DNA damage 45 (GADD45G) using HepaRG (AID 2283499)
Outline: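 Gain or loss of GADD45G mRNA, quantified by TaqMan qRT-PCR against three housekeeping genes, is fitted in both directions relative to 0.5% DMSO. Human HepaRG cultures receive test chemical for 48 h at up to 100 uM.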

[2] = read-out: Glutamate-cysteine ligase regulatory (GCLM), GCLM (gene 2730); test: LTEA_HepaRG_GCLM: Life Technologies and Expression Analysis (LTEA) Assay for Glutamate-cysteine ligase regulatory (GCLM) using HepaRG (AID 2283500)
Outline: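 Differentiated human HepaRG cells exposed 48 h in serum-free induction medium to 8-point half-log concentrations (top 100 uM, 0.5% DMSO), in duplicate. GCLM mRNA quantified by qRT-PCR, normalized to ACTB, GAPDH, POLR2A; bidirectional fitting versus DMSO.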

[3] = read-out: Glutathione S-transferase M3 (GSTM3), GSTM3 (gene 2947); test: LTEA_HepaRG_GSTM3: Life Technologies and Expression Analysis (LTEA) Assay for Glutathione S-transferase M3 (GSTM3) using HepaRG (AID 2283501)
Outline: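 HepaRG, plated 48 h, then serum-free induction medium; test chemical 48 h, duplicate; 100 uM top, half-log x8, 0.5% DMSO. Read-out: GSTM3 mRNA (TaqMan qRT-PCR, Fluidigm array). Bidirectional fit vs DMSO.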

[4] = read-out: Heat shock 70 kDa protein 1 (HSPA1A), gene 3303; test: LTEA_HepaRG_HSPA1A: Life Technologies and Expression Analysis (LTEA) Assay for Heat shock 70 kDa protein 1 (HSPA1A) using HepaRG (AID 2283502)
Outline: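 Differentiated human HepaRG cells in serum-free induction medium were exposed in duplicate for 48 h to eight concentrations (top 100 uM, half-log steps, 0.5% DMSO). HSPA1A mRNA was quantified by qRT-PCR, normalized to ACTB, GAPDH and POLR2A, and fitted bidirectionally against DMSO.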

[5] = read-out: 3-Hydroxy-3-Methylglutaryl-CoA Synthase 2 (HMGCS2), HMGCS2 (gene 3158); test: LTEA_HepaRG_HMGCS2: Life Technologies and Expression Analysis (LTEA) Assay for 3-Hydroxy-3-Methylglutaryl-CoA Synthase 2 (HMGCS2) using HepaRG (AID 2283504)
Outline: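 HepaRG, plated 48 h then switched to serum-free induction media; cmpd 8-pt, max 100 uM, 1/2-log, 0.5% DMSO, n=2, 48 h. HMGCS2 mRNA by Fluidigm TaqMan qRT-PCR, ACTB/GAPDH/POLR2A norm; bidirectional fit vs DMSO.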

HGF (gene 3082) = test: LTEA_HepaRG_HGF: Life Technologies and Expression Analysis (LTEA) Assay for Hepatocyte Growth Facto (HGF) using HepaRG (AID 2283505)
Outline: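 Read-out is HGF transcript level by qRT-PCR, normalized to three housekeeping genes, fitted bidirectionally against 0.5% DMSO vehicle. Human HepaRG cells received test chemicals for 48 h at up to 100 uM.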

[6] = read-out: Insulin Like Growth Factor 1 (IGF1), IGF1 (gene 3479); test: LTEA_HepaRG_IGF1: Life Technologies and Expression Analysis (LTEA) Assay for Insulin Like Growth Factor 1 (IGF1) using HepaRG (AID 2283506)
Outline: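 Differentiated human HepaRG cells were dosed for 48 h in serum-free induction medium with 0.5% DMSO, eight half-log concentrations up to 100 uM, in duplicate. IGF1 mRNA was quantified by qRT-PCR normalized to ACTB, GAPDH, POLR2A; bidirectional fitting versus DMSO.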

[7] = read-out: Insulin-like growth factor-binding protein 1 (IGFBP1), IGFBP1 (gene 3484); test: LTEA_HepaRG_IGFBP1: Life Technologies and Expression Analysis (LTEA) Assay for Insulin-like growth factor-binding protein 1 (IGFBP1) using HepaRG (AID 2283508)
Outline: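 Thawed HepaRG cells are plated for 48 h, switched to serum-free induction medium, then dosed in duplicate for another 48 h (100 uM top, half-log steps). Lysates in RLT go to qRT-PCR, and gain or loss of signal is fitted relative to vehicle.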

[8] = read-out: Interleukin 6 (IL6), IL6 (gene 3569); test: LTEA_HepaRG_IL6: Life Technologies and Expression Analysis (LTEA) Assay for Interleukin 6 (IL6) using HepaRG (AID 2283509)
Outline: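 HepaRG cells exposed in duplicate for 48 h to eight half-log concentrations, top 100 uM, in 0.5% DMSO serum-free induction medium. mRNA measured by qRT-PCR, normalized to ACTB, GAPDH and POLR2A. Bidirectional fit versus DMSO.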

[9] = read-out: Interleukin 6 Receptor (IL6R), IL6R (gene 3570); test: LTEA_HepaRG_IL6R: Life Technologies and Expression Analysis (LTEA) Assay for Interleukin 6 Receptor (IL6R) using HepaRG (AID 2283510);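 on AC50: TaqMan qRT-PCR signal normalized to ACTB GAPDH and POLR2A housekeeping genes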
Outline: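 Differentiated human HepaRG cells, plated 48 h then switched to serum-free induction medium, were dosed in duplicate for 48 h at eight half-log concentrations up to 100 uM in 0.5% DMSO. IL6R mRNA quantified by qRT-PCR, normalized to ACTB/GAPDH/POLR2A; bidirectional fit versus DMSO.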

[10] = read-out: Potassium channel subfamily K member 1 (KCNK1), KCNK1 (gene 3775); test: LTEA_HepaRG_KCNK1: Life Technologies and Expression Analysis (LTEA) Assay for Potassium channel subfamily K member 1 (KCNK1) using HepaRG (AID 2283511)
Outline: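 Differentiated HepaRG cells, 48 h exposure in serum-free induction medium with 0.5% DMSO; 8 concentrations, half-log from 100 uM, duplicate. KCNK1 mRNA by qRT-PCR, normalized to ACTB, GAPDH, POLR2A; bidirectional fit vs DMSO.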

[11] = read-out: Keratin 19 (KRT19), KRT19 (gene 3880); test: LTEA_HepaRG_KRT19: Life Technologies and Expression Analysis (LTEA) Assay for Keratin 19 (KRT19) using HepaRG (AID 2283512)
Outline: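 KRT19 transcript levels, measured by Fluidigm qRT-PCR against three housekeeping genes, are fitted for gain or loss of signal relative to DMSO. Human HepaRG cells receive test chemicals (top 100 uM, half-log steps, 0.5% DMSO) for 48 hours.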

[12] = read-out: JUN Transcription Factor, JUN (gene 3725); test: LTEA_HepaRG_JUN: Life Technologies and Expression Analysis (LTEA) Assay for JUN Transcription Factor using HepaRG (AID 2283513)
Outline: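 Differentiated HepaRG cells were exposed to chemicals for 48 h in serum-free induction medium, 8 concentrations from 100 uM in half-log steps, 0.5% DMSO vehicle, in duplicate. JUN mRNA was quantified by TaqMan qRT-PCR, normalized to ACTB, GAPDH, POLR2A.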

[13] = read-out: Lipase C (LIPC), LIPC (gene 3990); test: LTEA_HepaRG_LIPC: Life Technologies and Expression Analysis (LTEA) Assay for Lipase C (LIPC) using HepaRG (AID 2283514)
Outline: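 HepaRG cells, 48 h after plating, treated in duplicate for 48 h in serum-free induction medium over 8 half-log concentrations from 100 uM, 0.5% DMSO. LIPC mRNA by TaqMan qRT-PCR normalized to ACTB/GAPDH/POLR2A; bidirectional fit versus DMSO.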

[14] = read-out: Lipoprotein lipase (LPL), LPL (gene 4023); test: LTEA_HepaRG_LPL: Life Technologies and Expression Analysis (LTEA) Assay for Lipoprotein lipase (LPL) using HepaRG (AID 2283515)
Outline: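 Differentiated HepaRG cells, plated 48 h, then exposed 48 h in serum-free induction medium to 8 concentrations (top 100 uM, half-log steps) in 0.5% DMSO, duplicate. LPL mRNA measured by qRT-PCR, normalized to ACTB, GAPDH and POLR2A.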

[15] = read-out: MicroRNA 122 (MIR122), gene 406906; test: LTEA_HepaRG_MIR122: Life Technologies and Expression Analysis (LTEA) Assay for MicroRNA 122 (MIR122) using HepaRG (AID 2283516); further: the transcript read is the microRNA miR-122
Outline: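 Differentiated human HepaRG cells were exposed 48 h in serum-free induction medium to eight half-log concentrations (top 100 uM, 0.5% DMSO). Transcript level was measured by TaqMan qRT-PCR, normalized to ACTB, GAPDH and POLR2A, and fitted bidirectionally versus DMSO.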

[16] = read-out: matrix metalloproteinase-10 (MMP10), MMP10 (gene 4319); test: LTEA_HepaRG_MMP10: Life Technologies and Expression Analysis (LTEA) Assay for matrix metalloproteinase-10 (MMP10) using HepaRG (AID 2283517)
Outline: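 Differentiated HepaRG cells in serum-free induction medium exposed 48 h in duplicate to 8-point half-log series up to 100 uM in 0.5% DMSO. mRNA quantified by qRT-PCR, normalised to ACTB, GAPDH, POLR2A; bidirectional fit versus DMSO.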

[17] = read-out: Intercellular Adhesion Molecule 1 (ICAM1), ICAM1 (gene 3383); test: LTEA_HepaRG_ICAM1: Life Technologies and Expression Analysis (LTEA) Assay for Intercellular Adhesion Molecule 1 (ICAM1) using HepaRG (AID 2283507)
Outline: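 Readout is qRT-PCR mRNA level, normalized to three housekeeping genes and fitted bidirectionally against 0.5% DMSO vehicle. Human HepaRG cultures received compound for 48 h, top concentration 100 uM with half-log dilutions.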

Measured: AC50

CN(C)C=O
not listed: [17]
inactive: all other assays above

O=C(OCCOCCOC(=O)c1ccccc1)c1ccccc1
inactive: all assays above

CCc1ccc(CCOc2ccc(CC3SC(=O)NC3=O)cc2)nc1 (configuration not stated)
inactive: [3] | HGF (gene 3082) | [10] | [12]
active: [1] 11 µM | [2] 68.3 µM | [4] 23.6 µM | [5] 85.2 µM | [6] 64.9 µM | [7] 82 µM | [8] 88.8 µM | [9] 63.5 µM | [11] 31.3 µM | [13] 82 µM | [14] 9.92 µM | [15] 72.7 µM | [16] 86.3 µM

CC(C)(C)CC(C)(C)c1ccc(O)c(-n2nc3ccccc3n2)c1
active: [4] 72.7 µM | [5] 50 µM | [6] 50 µM
not listed: [17]
inactive: all other assays above

CC(C)(C)c1cccc(C(C)(C)C)c1O
inactive: all assays above

CCCCOCCO
inactive: all assays above

CC(O)CO (configuration not stated)
not listed: [17]
inactive: all other assays above
